Measurements from article PMC4336329 (PLoS ONE, 2015).
The campaign covered roughly 310,000 compounds. About 14,000 (4.5%) showed an effect of 50% or more. The effect is printed as a negative number. The full list was thinned out, with strong results kept by preference.

The compounds below were run against human ether-à-go-go-related gene (hERG) potassium channel (human, UniProt Q12809) (assay: primary screen, population patch clamp on CHO cells stably expressing hERG; higher = less effect of the substance).
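Note: peak tail current of the secondary pulse compared with the same well before compound.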

Chain of human ether-à-go-go-related gene (hERG) potassium channel (Q12809 whole entry, looked up): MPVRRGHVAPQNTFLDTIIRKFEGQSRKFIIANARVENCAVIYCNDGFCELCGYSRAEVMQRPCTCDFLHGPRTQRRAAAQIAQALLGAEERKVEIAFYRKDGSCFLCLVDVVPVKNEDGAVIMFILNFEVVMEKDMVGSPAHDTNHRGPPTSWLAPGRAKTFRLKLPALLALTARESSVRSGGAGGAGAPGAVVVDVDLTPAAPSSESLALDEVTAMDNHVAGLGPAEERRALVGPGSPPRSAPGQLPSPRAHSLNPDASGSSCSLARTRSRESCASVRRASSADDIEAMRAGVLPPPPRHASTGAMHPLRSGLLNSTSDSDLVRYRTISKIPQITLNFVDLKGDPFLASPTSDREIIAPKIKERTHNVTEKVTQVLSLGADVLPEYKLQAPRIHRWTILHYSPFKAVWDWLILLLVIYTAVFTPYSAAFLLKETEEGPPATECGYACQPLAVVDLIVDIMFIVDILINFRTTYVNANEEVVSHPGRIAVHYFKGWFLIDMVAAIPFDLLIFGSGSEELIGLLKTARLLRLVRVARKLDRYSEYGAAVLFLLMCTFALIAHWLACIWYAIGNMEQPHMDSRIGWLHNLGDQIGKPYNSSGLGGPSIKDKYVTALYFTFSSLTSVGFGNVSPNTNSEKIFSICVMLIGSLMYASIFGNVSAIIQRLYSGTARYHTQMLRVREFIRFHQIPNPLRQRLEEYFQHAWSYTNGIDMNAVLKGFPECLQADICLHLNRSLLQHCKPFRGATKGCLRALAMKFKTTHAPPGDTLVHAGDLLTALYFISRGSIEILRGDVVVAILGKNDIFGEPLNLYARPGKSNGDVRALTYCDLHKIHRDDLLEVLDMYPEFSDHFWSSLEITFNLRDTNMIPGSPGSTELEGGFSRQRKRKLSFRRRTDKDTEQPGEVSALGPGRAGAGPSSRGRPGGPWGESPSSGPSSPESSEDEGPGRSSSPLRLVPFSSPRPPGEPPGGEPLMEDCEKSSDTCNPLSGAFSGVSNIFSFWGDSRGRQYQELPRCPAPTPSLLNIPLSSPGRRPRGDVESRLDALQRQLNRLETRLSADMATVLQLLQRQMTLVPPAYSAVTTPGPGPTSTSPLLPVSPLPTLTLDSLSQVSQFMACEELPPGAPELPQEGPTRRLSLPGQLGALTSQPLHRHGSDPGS

Compound	hERG current change (%, negative = inhibition) at 10uM [%]
Cc1cc(C)cc(-n2ncc3c2CCCC3NC(=O)C2(C(N)=O)CC2)c1 (stereo not shown)	13.7
Cc1nnc(SCC(=O)Nc2ccc(-c3nc4ccccc4s3)cc2)s1	23.4
CN1CCCC(OC(=O)COc2ccc(Br)cc2)C1.Cl (stereo not shown)	-12.8
CC(=O)Nc1sc2c(c1C(c1ccccn1)N1CCN(C)CC1)CCCC2 (stereo not shown)	-12.9
CC(C)(C)CN1CCN(Cc2cccnc2)CC1CCO (stereo not shown)	13.6
CC(O)CNc1nc2sc3c(c2c(=O)n1Cc1ccco1)CCCCC3 (stereo not shown)	4.61
O=S(=O)(NCCc1ccc(F)cc1)c1cccc2cccnc12	-0.538
CCOc1ccc(C(=O)NC(C(=O)NCC(c2cccs2)N(C)C)C(C)C)cc1 (stereo not shown)	-19.8
COc1cc2c3c(c1OC)C1(C=CC(=O)C=C1)CC3N(C(=O)c1ccccc1)CC2 (stereo not shown)	-18.6
COc1cc(CNCCCN2CCOCC2)ccc1OCC(=O)Nc1cccc(C(F)(F)F)c1.Cl	-56.6
CCn1c(=N)n(CC(O)c2ccco2)c2ccccc21.Cl (stereo not shown)	-30.7
CCCN(CCC)CCNC(=O)CCC(=O)Nc1ccc2nc(N3CCN(C)CC3)cc(C)c2c1	17.7
Cc1nc([N+](=O)[O-])c(SCC(N)=O)n1Cc1ccccc1	27.8
CN(C)CCCN(Cc1cc2cc3c(cc2[nH]c1=O)OCO3)C(=S)Nc1ccccc1	-36.6
O=C(c1ccccc1)c1ccc(OCC(O)CNC2CCCc3ccccc32)cc1 (stereo not shown)	-31.7
CCOC(=O)C1CCN(C(=O)C2CCCN(c3ncnc4c3nc3n4CCCCC3)C2)CC1 (stereo not shown)	-34.1
Cc1ccnc(NC(c2cccnc2)c2ccc3cccnc3c2O)c1 (stereo not shown)	-22.5
O=C(NCCN1C(=O)S/C(=C\c2cccs2)C1=O)c1ccc(=O)[nH]c1	-15.5
O=C(CC1SC(=Nc2ccc3c(c2)OCCO3)NC1=O)Nc1ccc(F)cc1F (stereo not shown)	8.62
O=C(Nc1cccnc1)c1cccc(S(=O)(=O)N2CCc3ccccc32)c1	11
CCOC(=O)c1cnc2ccc(C(=O)OC)cc2c1NCCc1ccc(OC)c(OC)c1	-3.95
Cc1ccc2nc3c(cc(C(=O)NC4CCCC4)c(=N)n3CCCn3ccnc3)c(=O)n2c1	-58.6

Compound	hERG current change (%, negative = inhibition) at 10uM [%]
Cc1ccc(NC(=O)CSc2nc(N)c3c4c(sc3n2)CSC(C)(C)C4)cc1	14.2
CCN(CC)S(=O)(=O)c1ccc(N2CCOCC2)c(NC(=O)Cc2cccc3ccccc23)c1	-1.03
CN(C)CC/C=C1\c2ccccc2Sc2ccc(Cl)cc21.Cl	-56.7
Fc1ccc(-c2csc(N3CCSCC3)n2)cc1	17.6
Cc1nn(C)c(C)c1S(=O)(=O)NC1CCCC1	-12
CN(C)S(=O)(=O)NCC1CCCN(Cc2cc3ccccc3s2)C1 (stereo not shown)	-6.37
CC(=O)c1ccc(NC(=O)c2cnn3c(C(F)F)cc(C4CC4)nc23)cc1	11.1
CC(C)(C)NC(=O)COc1coc(CN2CCN(C(=O)c3ccco3)CC2)cc1=O	20.1
O=C1NC(=O)N(c2ccc(Cl)cc2)C(=O)/C1=C\c1ccc(Sc2nc3ccccc3[nH]2)o1	-65.6
CCOC(=O)C1CCN(S(=O)(=O)c2ccc(C)cc2)CC1	3.36
CCOC(=O)c1cccc(Nc2ncnc3ccccc23)c1.Cl	-24.9
COc1ccc(NC(=O)N(CCO)Cc2cc3c(C)cc(C)cc3[nH]c2=O)cc1	-15.3
COc1ccc(N2CCN(c3nc(NCCO)nc(N4CCOCC4)n3)CC2)cc1	-1.07
Fc1ccccc1NC(=S)Nc1cccc2cnccc12	46.8
C/C(=N\NC(=O)c1ccncc1)c1cc2ccccc2o1	-20.5
CC(C)CC(=O)N1CCN(Cc2cccc(Cl)c2)CC1	7.42
CCCCOC(=O)c1ccc(NC(=O)CSc2nncn2C)cc1	-4.57
COc1ccc(NC(C)=O)cc1NC(=O)CN1CCN(C(=O)c2ccco2)CC1	13.9
O=C(Nc1ccccc1C(=O)NCCCN1CCOCC1)c1ccccc1	6.8
CC1CCN(CCC(=O)N/N=C/c2ccc([N+](=O)[O-])cc2)CC1	-70
CCCC[N+]12CCC(CC1)C(Cc1ccccc1)C2.[Br-] (stereo not shown)	21.9
CCN(CC)S(=O)(=O)c1ccc2c(c1)N(CC(=O)N(CCc1ccncc1)C(C)C)C(=O)CO2	-53.3

Compound	hERG current change (%, negative = inhibition) at 10uM [%]
CSc1nncc(-c2ccc(F)c(F)c2)n1	10.8
Cc1cc(OCc2nn[nH]n2)c2c3c(c(=O)oc2c1)CCC3	3.12
Cc1ccc(OCC(=O)Nc2ccc(C(=O)O)cc2NC(=O)COc2ccc(C)c(C)c2)cc1C	6.5
O=C(c1ccc(Cl)cc1)N1CCCCC(Cl)C1=O (stereo not shown)	7.57
Cc1ccc(C(=O)N/C(=C/c2ccc(Cl)cc2)C(=O)NCC2CCCO2)cc1 (stereo not shown)	-48.7
CCN1CCN(C(=O)/C(=C/c2cccs2)NC(=O)c2ccc(C)c(C)c2)CC1	-75.6
COc1ccc(S(=O)(=O)NCc2ccccn2)cc1NC(=O)c1ccccc1	8.45
Cc1ccc(C(=O)N/C(=C\c2ccccc2)C(=O)NCCCn2ccnc2)cc1	-84.8
Cc1ccc(NC(=O)CNC(=O)c2ccc3c(c2)OCO3)nc1	1.63
O=C(c1ccco1)N1CCN(C(=O)C2Cc3ccccc3CN2S(=O)(=O)c2ccc(F)cc2)CC1 (stereo not shown)	-70.6
Cc1c(NC(=O)C(C)N2CC(C)OC(C)C2)c(=O)n(-c2ccccc2)n1C (stereo not shown)	9.21
NC(=O)C1CCN(C(=O)C2CC(=O)N(c3ccc(F)cc3)C2)CC1 (stereo not shown)	13.7
Cc1cccc2sc(N(CCCN(C)C)C(=O)c3cc4ccccc4oc3=O)nc12.Cl	-54.6
CCOc1ccc(OCCOCCN2CCOCC2)cc1.O=C(O)C(=O)O	0.827
CCOc1ccc2ncc(S(=O)(=O)c3ccccc3)c(N3CCN(c4ccc(OC)cc4)CC3)c2c1	-10.9
COc1ccccc1N1CCN(Cc2ccc(Cl)cc2Cl)CC1	-12.7
COc1ccc2[nH]c(C)c(CCNC(=S)Nc3cccc(C)c3C)c2c1	15.9
Cc1noc(C)c1COc1ccccc1C(=O)N1CCN(S(=O)(=O)c2ccccc2F)CC1	-19.2
CCOCCCn1c(=NC(=O)c2cccs2)c(C#N)cc2c(=O)n3cccc(C)c3nc21	-74.1
Cc1ccc(C2(c3ccccc3)NC(=O)N(CC(=O)NCc3ccco3)C2=O)cc1C (stereo not shown)	-50.4
CN(C)CCn1c2c(c(SCC(=O)Nc3ccccc3)nc1=O)CCCC2	-26.7
Nc1cc(N)nc(SCC(=O)Nc2ccc3c(c2)OCCCO3)n1	8.03

Compound	hERG current change (%, negative = inhibition) at 10uM [%]
OCCC1CCCCN1CC(O)COCc1ccc(Cl)cc1 (stereo not shown)	-7.29
COc1ccc2nc(C)cc(NCCN3CCOCC3)c2c1	15.4
CC(OC(=O)c1cc(Br)ccc1O)C(=O)NC1(C#N)CCCCC1 (stereo not shown)	27.3
Cc1ccccc1N1C(=O)/C(=C/c2ccco2)C(=O)NC1=S	16.5
O=C(NCCN1CCOCC1)/C(=C/c1ccc(F)cc1)NC(=O)c1ccccc1	-67.8
CCN1C(=O)N(CC)C2C1N(C(C)=O)C(=O)N2C(C)=O (stereo not shown)	-6.42
COc1ccc(-c2c[n+]3c(n2-c2c(C)n(C)n(-c4ccccc4)c2=O)CCCCC3)cc1.[Br-]	4.43
COc1ccccc1-c1cc(C(=O)Nc2c(C)n(C)n(-c3ccccc3)c2=O)no1	-34.9
CCOC(=O)N1CCN(c2c(NCCCOC(C)C)c(=O)c2=O)CC1	-19.7
CCN1CCN(c2cc(C)c3cc(NC(=S)N4CCOCC4)ccc3n2)CC1	-23.4
C/C(=N\OCC(=O)NC12CC3CC(CC(C3)C1)C2)c1cc2ccccc2o1	5.38
COc1ccccc1NC(=O)C1CCCCN1S(=O)(=O)c1ccc(F)cc1 (stereo not shown)	-27.9
CCN(CC1CCCO1)C(=O)c1cc(COc2ccccc2SC)on1 (stereo not shown)	-85.6
CCOc1ccc(S(=O)(=O)Nc2ccc3c(c2)OCO3)cc1	-14.9
O=C(CSc1nn(-c2ccc(F)cc2)c(=S)s1)NC(=O)NCc1ccco1	2.66
CCN(CC)CCCNC(=O)C1c2ccccc2C(=O)N(C)C1c1ccc(OC)cc1 (stereo not shown)	6.8
CC1CCCCN1C(=O)CN1CCC(c2nc3ccc(Cl)cc3[nH]2)CC1 (stereo not shown)	-60.2
O=C(COc1ccccc1)N1CCN(C(=O)COc2ccccc2)CC1	-32.2
CCOC(=O)C1CCN(C2CCN(Cc3nc(-c4ccccc4)no3)CC2)CC1	-71.5
